Consider 20 compounds from PubChem BioAssay (EPA / NIEHS).

Records with an inconclusive call do not appear. Active and inactive are the calls of the source. Rule for the calls, unless noted: active = hit-call score of the fitted dose curve at least 0.9, where 1 is the maximum; inactive = score below 0.9.

Read-out in experiment [1]: E-selectin (Homo sapiens) (UniProt P16581)
The experiment can be described thus: BSK_SAg_Eselectin: BioMAP Diversity Plus: SAg Assay for Eselectin Biomarker Activity (AID 2283091). To be noted: primary human HUVEC with PBMC; actives raise or lower the signal. Put shortly:
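Co-culture: HUVEC + PBMC. Dose compound; 24 h. ELISA for E-selectin. Bidirectional fit vs DMSO.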

Read-out in experiment [2]: Monokine induced gamma interferon (MIG), CXCL9 (gene 4283)
The experiment can be described thus: BSK_SAg_MIG: BioMAP Diversity Plus: SAg Assay for Monokine induced gamma interferon (MIG) Biomarker Activity (AID 2283092). To be noted: primary human HUVEC with PBMC; actives raise or lower the signal. The essentials:
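HUVEC plus human PBMC co-culture, chemicals dosed and MIG (CXCL9) quantified by ELISA at 24 h. Bidirectional curve fitting against DMSO as negative control and baseline, so both gain and loss of signal count as activity.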

Experiment [3] in a line: BSK_SAg_PBMCCytotoxicity: PBMC Cytotoxicity Assessment in the BioMAP Diversity Plus: SAg Assay (AID 2283093).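 For AC50: PBMC superantigen activated with SEB plus TSST-1 one hour after compound addition.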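 Note: fitted both ways against DMSO so a hit may be loss or gain of signal.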 To be noted: primary human HUVEC with PBMC. The essentials: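 PBMC viability by Alamar Blue reduction, fluorescence read at 546/580 nm after 6 h dye exposure. Cells were dosed 1 h before SEB plus TSST-1 activation (20 ng/mL final each), then held 90 h; endothelial/PBMC human co-culture.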

Read-out in experiment [4]: Interleukin-8 (IL8), CXCL8 (gene 3576)
The experiment in a line: BSK_SAg_IL8: BioMAP Diversity Plus: SAg Assay for Interleukin-8 (IL8) Biomarker Activity (AID 2283094). The note with it: primary human HUVEC with PBMC; actives raise or lower the signal. The essentials: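 HUVEC/PBMC co-culture, 24 h post-dose; IL-8 by ELISA. Gain or loss of signal fitted bidirectionally vs DMSO baseline.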

Experiment [5] is described as follows: BSK_SAg_Proliferation: Cell Proliferation Assessment in the BioMAP Diversity Plus: SAg Assay (AID 2283095).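 Note: relative cell number as total protein by SRB absorbance in sub-confluent culture.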 To be noted: primary human HUVEC with PBMC. Put shortly: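 HUVEC/PBMC co-culture, 96-well. TCA-fixed (10%), 0.1% SRB stain, A560 at 96 h. Protein content used as viability readout; bidirectional fitting vs DMSO control.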
Experiment [6] in a line: BSK_SAg_SRB: Viability Assessment in the BioMAP Diversity Plus: SAg Assay (AID 2283096).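 Note: cells read one day after compound addition; hits may be either gain or loss of signal compared with DMSO.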 To be noted: primary human HUVEC with PBMC. The essentials:
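Compounds were added to a human vascular co-culture of umbilical vein endothelium and PBMC. After 24 h, parallel cultures were fixed with 10% TCA, stained with 0.1% sulforhodamine B and read at 560 nm. Gain or loss of signal was fitted relative to DMSO.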

Experiment [7] concerns the target human CYP19A1, CYP19A1 (gene 1588) (UniProt P11511). The experiment can be described thus: NVS_ADME_hCYP19A1: NovaScreen (NVS) CYP450-related Enzyme Activity (ADME) Assay for human CYP19A1 (AID 2283098; active = hit-call score of the fitted dose curve at least 0.9, where 1 is the maximum). Put shortly: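 Fluorescence intensity read-out; activity taken as signal loss relative to acetonitrile vehicle. Extracted enzyme, specific substrate, no cells, 0.5 h exposure. Duplicate single-point screen at 10 uM, then concentration–response follow-up for actives.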

The target of experiment [8] is human CYP2A6, CYP2A6 (gene 1548) (UniProt P11509). The experiment can be described thus: NVS_ADME_hCYP2A6: NovaScreen (NVS) CYP450-related Enzyme Activity (ADME) Assay for human CYP2A6 (AID 2283099; active = hit-call score of the fitted dose curve at least 0.9, where 1 is the maximum). Put shortly:
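Fluorescent substrate turnover by recombinant CYP2A6 (insect cell source), 0.5 h read. Screen: 10 uM, duplicate; threshold hits (e.g. 30% inhibition) → singleton concentration-response, top 20 uM. Positive and negative controls on every plate.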

Experiment [9] deals with human CYP2B6, CYP2B6 (gene 1555) (UniProt P20813). The experiment can be described thus: NVS_ADME_hCYP2B6: NovaScreen (NVS) CYP450-related Enzyme Activity (ADME) Assay for human CYP2B6 (AID 2283101; active = hit-call score of the fitted dose curve at least 0.9, where 1 is the maximum). Put shortly: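 Recombinant human CYP2B6 with fluorogenic substrate, read by fluorescence intensity 1 h after dosing. Primary screen in duplicate at 10 uM, actives followed in concentration series; signal loss relative to acetonitrile control.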
human CYP2B6, CYP2B6 (gene 1555), sequence (P20813 whole entry, looked up): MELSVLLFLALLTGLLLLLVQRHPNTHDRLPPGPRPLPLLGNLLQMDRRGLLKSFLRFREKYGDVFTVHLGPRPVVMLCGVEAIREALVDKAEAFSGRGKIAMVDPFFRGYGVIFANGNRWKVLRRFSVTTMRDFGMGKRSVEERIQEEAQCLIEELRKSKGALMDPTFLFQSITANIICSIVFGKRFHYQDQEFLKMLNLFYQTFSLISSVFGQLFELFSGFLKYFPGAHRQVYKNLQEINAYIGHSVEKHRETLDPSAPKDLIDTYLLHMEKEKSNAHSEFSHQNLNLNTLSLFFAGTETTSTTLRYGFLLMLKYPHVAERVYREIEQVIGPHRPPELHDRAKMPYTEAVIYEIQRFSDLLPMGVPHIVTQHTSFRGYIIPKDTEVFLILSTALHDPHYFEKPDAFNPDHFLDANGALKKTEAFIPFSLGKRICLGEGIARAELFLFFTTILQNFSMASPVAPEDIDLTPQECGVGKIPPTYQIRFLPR

E-selectin (Homo sapiens), sequence (P16581 whole entry, looked up): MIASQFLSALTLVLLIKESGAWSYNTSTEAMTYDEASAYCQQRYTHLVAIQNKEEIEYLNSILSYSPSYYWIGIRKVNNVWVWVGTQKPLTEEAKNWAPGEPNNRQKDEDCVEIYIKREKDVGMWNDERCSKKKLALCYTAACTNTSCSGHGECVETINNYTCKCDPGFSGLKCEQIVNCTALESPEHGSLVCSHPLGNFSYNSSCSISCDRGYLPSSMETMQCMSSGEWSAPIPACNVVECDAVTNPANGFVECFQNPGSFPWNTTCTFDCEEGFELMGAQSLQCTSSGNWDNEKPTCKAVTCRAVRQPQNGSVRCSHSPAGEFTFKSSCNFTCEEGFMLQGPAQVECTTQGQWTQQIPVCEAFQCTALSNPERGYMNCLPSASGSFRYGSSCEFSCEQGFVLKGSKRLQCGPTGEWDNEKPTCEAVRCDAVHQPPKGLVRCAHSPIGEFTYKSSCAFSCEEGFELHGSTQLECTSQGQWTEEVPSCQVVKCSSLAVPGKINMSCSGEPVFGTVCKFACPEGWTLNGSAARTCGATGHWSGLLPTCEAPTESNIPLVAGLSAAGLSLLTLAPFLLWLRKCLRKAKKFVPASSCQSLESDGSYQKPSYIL
human CYP2A6, CYP2A6 (gene 1548), sequence (P11509 whole entry, looked up): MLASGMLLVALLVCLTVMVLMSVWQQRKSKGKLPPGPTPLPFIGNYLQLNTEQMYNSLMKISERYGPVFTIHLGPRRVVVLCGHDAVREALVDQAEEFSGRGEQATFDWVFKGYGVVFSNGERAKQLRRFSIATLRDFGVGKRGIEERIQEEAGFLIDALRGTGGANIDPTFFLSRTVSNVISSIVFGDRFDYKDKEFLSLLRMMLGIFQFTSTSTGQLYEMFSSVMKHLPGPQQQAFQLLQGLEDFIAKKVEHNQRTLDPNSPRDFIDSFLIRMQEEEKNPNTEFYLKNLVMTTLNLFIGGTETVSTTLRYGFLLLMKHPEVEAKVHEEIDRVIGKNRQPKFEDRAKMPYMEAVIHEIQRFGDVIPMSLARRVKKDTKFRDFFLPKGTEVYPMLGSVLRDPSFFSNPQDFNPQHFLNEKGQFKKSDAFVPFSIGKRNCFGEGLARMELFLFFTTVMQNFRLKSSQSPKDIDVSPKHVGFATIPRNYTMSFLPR
human CYP19A1, CYP19A1 (gene 1588), sequence (P11511 whole entry, looked up): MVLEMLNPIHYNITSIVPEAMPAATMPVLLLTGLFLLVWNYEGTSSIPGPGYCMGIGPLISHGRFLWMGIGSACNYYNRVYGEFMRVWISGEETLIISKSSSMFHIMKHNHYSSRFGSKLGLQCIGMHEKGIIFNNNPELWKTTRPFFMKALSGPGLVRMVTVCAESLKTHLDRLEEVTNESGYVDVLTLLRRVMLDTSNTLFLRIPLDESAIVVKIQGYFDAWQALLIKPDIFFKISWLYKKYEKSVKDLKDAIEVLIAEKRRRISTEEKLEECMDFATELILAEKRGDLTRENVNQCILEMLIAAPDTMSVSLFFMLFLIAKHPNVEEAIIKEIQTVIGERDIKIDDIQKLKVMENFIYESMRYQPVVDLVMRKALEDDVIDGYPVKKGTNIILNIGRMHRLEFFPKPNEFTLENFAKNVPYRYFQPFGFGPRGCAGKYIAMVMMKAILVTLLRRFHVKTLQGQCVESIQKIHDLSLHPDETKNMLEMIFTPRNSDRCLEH

Take `O=S(=O)(O)c1ccc(N=Nc2c(O)ccc3cc(S(=O)(=O)O)ccc23)cc1`: the result in [1], in [2], in [3], in [4], in [5] and in [6] was inactive.

Take `OC(Cn1cncn1)(Cn1cncn1)c1ccc(F)cc1F`: the result in experiment [1], in experiment [2], in experiment [3], in experiment [4], in experiment [5] and in experiment [6] was inactive.

With `O=C1CN(N=Cc2ccc([N+](=O)[O-])o2)C(=O)N1`, the AC50 in [1] is 9.33 µM (active); in experiment [5] it was 9.07 µM (active). In addition, the result in experiment [2], in [3], in experiment [4] and in experiment [6] was inactive.

As to `O=c1[nH]cnc2c1ncn2[C@H]1CC[C@@H](CO)O1`, the outcome in experiment [1], in [2], in experiment [3], in experiment [4], in [5] and in experiment [6] was inactive.

On to `CCCCCCCC1CCC(=O)O1` (configuration not stated), for which the outcome in [1], in experiment [2], in experiment [4], in experiment [5] and in [6] was inactive.

`CC(C)c1nnc2ccc(-c3ocnc3-c3cc(F)ccc3F)cn12`: the AC50 in experiment [1] is 10.6 µM (active); in [3], 882 nM (active); in experiment [4], 1.27 µM (active); in experiment [5], 12.8 µM (active). Also, the outcome in [2] and in experiment [6] was inactive.

Turning to `CNC(C)=O`, the outcome in experiment [1], in experiment [2], in [3], in experiment [4], in [5] and in [6] was inactive.

`c1ccc2c(c1)-c1cccc3c1c-2cc1ccccc13`: in [1], the AC50 was 0.566 µM (active). For the same compound, the result in experiment [2], in experiment [3], in experiment [4], in [5] and in experiment [6] was inactive.

On to `COc1cc(C(C)C)c2c(c1)S(=O)(=O)N(COc1cc(=O)n3cccc(OCCN4CCCCC4)c3n1)C2=O`, for which the AC50 is 5 µM (active) in experiment [1] and 7.69 µM (active) in experiment [5]. Also, the result in [2], in [3] and in experiment [6] was inactive.

`O=S1(=O)CCCO1`: the result in experiment [1], in experiment [2], in experiment [3], in experiment [4], in experiment [5] and in experiment [6] was inactive.

Take `CCCCCCCCCCCCCCCCOS(=O)(=O)O`: the result in [1], in [2], in experiment [3], in [4], in experiment [5] and in experiment [6] was inactive.

With `CC(=O)c1ccccc1`, the result in experiment [1], in experiment [2], in experiment [3], in [4], in experiment [5] and in experiment [6] was inactive.

With `NC(=O)NN=Cc1ccc([N+](=O)[O-])o1`, the result in experiment [1], in experiment [2], in experiment [3], in [4], in experiment [6] and in experiment [7] was inactive. Moreover, the outcome in experiment [8] was inactive. Moreover, in experiment [5], the AC50 is 20 µM (active).

`NC(=O)N(O)[C@@H]1COc2cc(OCc3ccccc3)ccc21`: the outcome in [1], in experiment [2], in experiment [3], in experiment [4], in experiment [5] and in experiment [6] was inactive. Moreover, in experiment [9], the call was inactive.

`FC(F)(F)C(F)(F)C(F)(F)C(F)(F)C(F)(F)C(F)(F)I`: the result in [1], in experiment [2], in experiment [3], in [4], in experiment [5] and in experiment [6] was inactive.

For the compound `CCCCCCCCCC`, the result in [1], in experiment [2], in experiment [3], in experiment [4], in experiment [5] and in [6] was inactive. In [9], the AC50 is 10 µM (active).

As to `CCCCCCCCN(C)C`, the result in experiment [1], in experiment [2], in experiment [3], in experiment [4], in experiment [5] and in experiment [6] was inactive.

For `C=CN1CCCC1=O`, the outcome in [1], in experiment [2], in experiment [3], in [4], in experiment [5] and in experiment [6] was inactive.

For the compound `COCc1nnc(-c2ccc[n+]([O-])c2)n1-c1c(Cl)c(Cl)cc2[nH]c(=O)c(=O)[nH]c12`, the result in [1], in [2], in experiment [3], in experiment [4], in experiment [5] and in experiment [6] was inactive.

As to `CCCCC(CC)C(=O)OCCOCCOCCOC(=O)C(CC)CCCC` (configuration not stated), the result in experiment [1], in experiment [2], in experiment [3], in experiment [4] and in experiment [6] was inactive. In experiment [5], the AC50 is 24.7 µM (active).
